# Measured values as given in PubChem BioAssay (NCATS).
# “And” between values parts separate entries of the source, which are not always exact repeats. Identical values can stand only once. Values without a mark were called inactive. Records with an inconclusive call do not appear. Entries that show only a call come without a potency. The source made the active and inactive calls. Unless noted, calls come from the whole dose curve; as a rule, active = well fitted curve in the direction sought with a large enough effect; inconclusive = small, poorly fitted or top-dose-only effect, or another doubt; inactive = no such curve, though single readings can be large; an effect the other way counts as inactive or inconclusive.
# Assays:
# [1] = qHTS assay for environmental chemicals that activate the Aryl hydrocarbon Receptor (AhR) signaling pathway (AID 651777); conditions: 1A2-DRE human hepatoma cells, luciferase, 24 h; active compounds read high; note: nearly all actives have a fitted effect of over 15% in size
# How it was run: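 AhR activation is scored as a rise in luciferase from a stable DRE–CYP1A2 promoter construct in human hepatoma cells. Treatment lasts 24 hr at 37 C; detection uses One-Glo after 30 min at room temperature.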
# [2] = target: Peroxisome proliferator-activated receptor alpha (Homo sapiens) (UniProt Q07869); experiment: qHTS assay for small molecule agonists of the peroxisome proliferator-activated receptor alpha (PPARalpha) signaling pathway (AID 651778); conditions: PathHunter PPARalpha complementation, chemiluminescence, 6 h; max response: active compounds read high
# Chain of Peroxisome proliferator-activated receptor alpha (Homo sapiens) (Q07869 whole entry, looked up): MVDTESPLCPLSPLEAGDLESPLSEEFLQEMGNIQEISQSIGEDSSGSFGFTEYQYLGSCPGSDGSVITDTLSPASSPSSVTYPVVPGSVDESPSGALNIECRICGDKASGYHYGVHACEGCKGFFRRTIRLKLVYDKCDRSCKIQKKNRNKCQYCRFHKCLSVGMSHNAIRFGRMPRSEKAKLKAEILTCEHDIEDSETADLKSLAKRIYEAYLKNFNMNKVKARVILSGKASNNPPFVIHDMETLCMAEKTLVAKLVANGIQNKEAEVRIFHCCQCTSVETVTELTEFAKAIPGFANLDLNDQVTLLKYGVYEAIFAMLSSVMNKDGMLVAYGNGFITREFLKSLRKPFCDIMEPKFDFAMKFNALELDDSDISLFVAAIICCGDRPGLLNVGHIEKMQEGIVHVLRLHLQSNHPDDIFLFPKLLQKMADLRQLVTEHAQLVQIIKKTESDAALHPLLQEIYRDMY
# How it was run: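 Chemiluminescence from complemented enzyme reported PPARalpha activation in cells after 6 hr of compound treatment at 37 C. The detection reagent was incubated for 60 min at room temperature, and compounds were scored as agonists.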
# [3] = qHTS assay for small molecule agonists of the antioxidant response element (ARE) signaling pathway measured by Nrf2-dependant transcriptional activity (AID 720636; active = well fitted curve in the direction sought with a large enough effect in the repeat runs; an effect the other way counts as inactive or inconclusive;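 note: HepG2 cells with an ARE-driven luciferase reporter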); conditions: ARE-luc HepG2, Nrf2 luciferase reporter, 16 h; series mostly up to 92.4 µM
# How it was run: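 First, ARE-luc HepG2 cells attached for 6 hr at 37 C in 1% dialyzed FBS medium. Next, compound or DMSO was added and incubated 16 hr. Finally, ONE-Glo reagent was added and luminescence measured after 30 min.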
# [4] = qHTS assay for small molecule agonists of the antioxidant response element (ARE) signaling pathway measured by Nrf2-dependant transcriptional activity - cell viability counter screen (AID 720653; active = well fitted curve in the direction sought with a large enough effect in the repeat runs; an effect the other way counts as inactive or inconclusive); conditions: ARE-bla HepG2 viability, CellTiter-Glo ATP luminescence, 16 h; max response: active compounds read low
# How it was run: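 Cytotoxicity counter screen: intracellular ATP quantified by CellTiter-Glo luminescence in the same ARE-bla HepG2 plates, after 16 h compound exposure and a 2 h beta-lactamase substrate step.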
# [5] = qHTS Assay for Identifying Gametocytocidal Compounds (AID 743244); note: potency is the fitted concentration of half-maximal effect;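 for max response: actives lower the fluorescent signal which means gametocytes are killed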; conditions: P. falciparum 3D7 stage III-V gametocytes, alamarBlue, 72 h; max response: active compounds read low
# How it was run: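 Compounds are pinned into medium, gametocytes (stage III–V, 3D7, 20,000 cells/well) added, and plates held 72 h at 37 °C in 5% CO2. AlamarBlue follows for 24 h before fluorescence reading.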
# [6] = qHTS assay for cell viability of HEK293 cells (AID 743288); conditions: ATP luminescence (CellTiter-Glo), 18 h; max response: active compounds read low; note: nearly all actives have a fitted effect of over 50% in size
# How it was run: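 After 18 h compound exposure at 37 C, parental HEK293 cells (2,000/well) are lysed with CellTiter-Glo and luminescence is read following 30 min at room temperature.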
# [7] = qHTS assay for cell viability of the p53RE-bla HCT-116 cell line (AID 743292); conditions: p53RE-bla HCT-116 viability, ATP luminescence, 16 h; series mostly up to 95 µM; note: nearly all actives have a fitted effect of over 55% in size
# How it was run: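 Quantitative high-throughput format: compounds in DMSO were pinned onto p53RE-bla HCT-116 cells (4,000/well) and incubated 16 h at 37 C. Total intracellular ATP, read by CellTiter-Glo luminescence, reflects viable cell number.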
# [8] = qHTS assay for small molecule antagonists of the retinoid-related orphan receptor gamma (ROR-gamma) signaling pathway - cell viability counter screen (AID 720652; active = well fitted curve in the direction sought with a large enough effect in the repeat runs; an effect the other way counts as inactive or inconclusive;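 note: CHO reporter cells with doxycycline-induced ROR-gamma expression; compound exposure lasted 16 hr before ATP read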); conditions: RORgamma reporter cell line viability counter screen; series mostly up to 92.2 µM
# How it was run: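 Steps: seed CHO cells bearing TET-inducible ROR and ROR response element-luciferase; rest 5 hr at 37 C; add compound, then doxycycline; incubate 16 hr; add CellTiter-Glo and read luminescence as ATP-based viability.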
# [9] = target: Tyrosine-protein kinase Yes (Homo sapiens) (UniProt P07947); experiment: qHTS for small molecule inhibitors of Yes1 kinase: Primary Screen (AID 686947); conditions: Yes1 kinase biochemical qHTS inhibition; series mostly up to 76.9 µM; note: nearly all actives have a fitted effect of over 60% in size
# Chain of Tyrosine-protein kinase Yes (Homo sapiens) (P07947 whole entry, looked up): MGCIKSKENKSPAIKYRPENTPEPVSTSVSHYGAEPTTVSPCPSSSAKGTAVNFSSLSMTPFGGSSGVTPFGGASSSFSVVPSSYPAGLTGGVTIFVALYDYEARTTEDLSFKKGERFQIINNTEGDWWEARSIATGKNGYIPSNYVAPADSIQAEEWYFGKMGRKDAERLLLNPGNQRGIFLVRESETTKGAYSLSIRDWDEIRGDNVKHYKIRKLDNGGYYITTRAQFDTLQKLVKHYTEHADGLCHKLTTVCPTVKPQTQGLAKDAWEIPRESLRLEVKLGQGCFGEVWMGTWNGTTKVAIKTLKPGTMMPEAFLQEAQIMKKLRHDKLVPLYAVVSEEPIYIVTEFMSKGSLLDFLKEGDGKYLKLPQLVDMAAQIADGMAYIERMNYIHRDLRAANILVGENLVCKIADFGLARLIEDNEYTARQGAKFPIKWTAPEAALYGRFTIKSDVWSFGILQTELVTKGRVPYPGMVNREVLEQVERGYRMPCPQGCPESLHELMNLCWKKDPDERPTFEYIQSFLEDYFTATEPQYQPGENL
# How it was run: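 ADP-Glo luminescence reports ADP formed by 4 nM Yes1 phosphorylating poly(E4Y) (0.3 mg/mL) with 0.1 mM ATP for 60 min at room temperature, following 20 min compound preincubation; normalised between DMSO wells with and without enzyme.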
# [10] = qHTS for small molecule inhibitors of Yes1 kinase: Counter Assay (AID 686950); conditions: series mostly up to 76.9 µM;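 note: no kinase present so only ADP-Glo detection of a fixed ADP amount is tested; luminescence from ADP-Glo reporting ADP in a fixed ATP and ADP mixture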
# How it was run: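 ADP-Glo luminescence read after a 60 min room-temperature incubation of compound with an ATP/ADP mix (0.08 mM/0.02 mM) and no kinase, following a 20 min compound preincubation. Signal scaled between ATP+ADP (max) and 0.1 mM ATP-only (min) wells; Tris pH 7.5, Mg2+, DTT.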
# [11] = target: Arylsulfatase A (Homo sapiens) (UniProt P15289); experiment: qHTS screen for enhancers of Arylsulfatase A (ASA1): LOPAC Validation Assay (AID 720538); conditions: ASA enzyme activity, LOPAC qHTS enhancer assay; series mostly up to 57.5 µM
# Chain of Arylsulfatase A (Homo sapiens) (P15289 whole entry, looked up): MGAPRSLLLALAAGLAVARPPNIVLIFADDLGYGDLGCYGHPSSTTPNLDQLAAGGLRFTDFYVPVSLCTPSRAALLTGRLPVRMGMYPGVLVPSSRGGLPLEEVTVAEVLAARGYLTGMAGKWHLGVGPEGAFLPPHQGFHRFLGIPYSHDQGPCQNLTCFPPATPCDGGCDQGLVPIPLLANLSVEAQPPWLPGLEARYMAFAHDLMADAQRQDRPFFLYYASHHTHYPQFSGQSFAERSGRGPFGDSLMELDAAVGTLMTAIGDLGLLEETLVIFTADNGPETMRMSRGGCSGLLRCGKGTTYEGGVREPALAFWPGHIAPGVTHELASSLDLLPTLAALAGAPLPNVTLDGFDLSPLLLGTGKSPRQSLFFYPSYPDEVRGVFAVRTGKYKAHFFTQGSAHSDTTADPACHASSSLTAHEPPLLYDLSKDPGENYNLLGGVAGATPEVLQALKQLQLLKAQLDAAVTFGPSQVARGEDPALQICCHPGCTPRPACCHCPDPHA
# How it was run: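 SV40-transformed skin fibroblasts from an MLD patient (ASA-I179S) were treated with compounds for 48h at 37 degree C, then lysed with 0.5mM pNCS final substrate for 14h at room temperature; NaOH stop, fluorescence read (Ex=525 nm; Em=598 nm).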
# [12] = qHTS for compounds that reverse cellular toxicity of Amyloid beta (A-beta) peptide in yeast: LOPAC Validation Assay (AID 720559); conditions: yeast expressing A-beta; series mostly up to 46.1 µM
# How it was run: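 Yeast cells expressing toxic A-beta were combined with pinned compounds in growth medium and incubated 48 hr at 30 C. Growth was read as absorbance at 600 nm and normalized to DMSO and to an equimolar FeCl3/clioquinol positive control.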
# [13] = qHTS for Activators of Parkin Expression: LOPAC Validation Assay (NLuc Reporter) (AID 720572); conditions: Parkin promoter NanoLuc reporter cells, luminescence, percent of positive control, DMSO as zero; series mostly up to 46.1 µM
# How it was run: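 Compound effects on Parkin promoter activity were measured as NanoLuc luminescence after 24 h at 37 C. The neuronal reporter line also carried FLuc, which was read first. LOPAC compounds were tested at 7 concentrations, with normalization to DMSO (0%) and positive control (100%).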
# [14] = qHTS for Activators of Parkin Expression: LOPAC Validation Assay (FLuc Reporter) (AID 720573); conditions: Cell line, PRKN promoter firefly luciferase reporter, vehicle wells = 0, positive control = 100%; series mostly up to 46.1 µM
# How it was run: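 Neuronal cell line stably carrying FLuc/NLuc coincidence reporter under Parkin promoter; cells plated 24 h, then compounds added in 7-point dose response for 24 h at 37 C. FLuc luminescence read; normalized to DMSO and positive control (100%).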
# [15] = target: T1, Hexokinase-4 (Homo sapiens) + Glucokinase regulatory protein (Homo sapiens) (UniProt P35557+Q14397); experiment: qHTS assay for inhibitors of recombinant human GCK-GKRP interaction: Diaphorase-coupled assay (AID 743205); conditions: G6PDH/diaphorase resorufin fluorescence; series mostly up to 57.5 µM
# T1 sequence (P35557 whole entry, looked up): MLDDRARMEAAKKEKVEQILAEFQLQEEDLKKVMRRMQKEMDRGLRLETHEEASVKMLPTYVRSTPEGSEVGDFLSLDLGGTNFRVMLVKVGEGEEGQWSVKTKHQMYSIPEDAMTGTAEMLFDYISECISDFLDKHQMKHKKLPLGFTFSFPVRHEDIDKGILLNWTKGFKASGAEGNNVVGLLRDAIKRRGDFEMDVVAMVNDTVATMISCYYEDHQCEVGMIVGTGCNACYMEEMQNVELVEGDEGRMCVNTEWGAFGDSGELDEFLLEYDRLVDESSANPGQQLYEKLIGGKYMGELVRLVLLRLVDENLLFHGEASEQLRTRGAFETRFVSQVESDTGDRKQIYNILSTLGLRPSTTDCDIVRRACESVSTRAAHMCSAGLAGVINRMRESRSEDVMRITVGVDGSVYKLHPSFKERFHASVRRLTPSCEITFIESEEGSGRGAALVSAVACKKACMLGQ
# T1 sequence (Q14397 whole entry, looked up): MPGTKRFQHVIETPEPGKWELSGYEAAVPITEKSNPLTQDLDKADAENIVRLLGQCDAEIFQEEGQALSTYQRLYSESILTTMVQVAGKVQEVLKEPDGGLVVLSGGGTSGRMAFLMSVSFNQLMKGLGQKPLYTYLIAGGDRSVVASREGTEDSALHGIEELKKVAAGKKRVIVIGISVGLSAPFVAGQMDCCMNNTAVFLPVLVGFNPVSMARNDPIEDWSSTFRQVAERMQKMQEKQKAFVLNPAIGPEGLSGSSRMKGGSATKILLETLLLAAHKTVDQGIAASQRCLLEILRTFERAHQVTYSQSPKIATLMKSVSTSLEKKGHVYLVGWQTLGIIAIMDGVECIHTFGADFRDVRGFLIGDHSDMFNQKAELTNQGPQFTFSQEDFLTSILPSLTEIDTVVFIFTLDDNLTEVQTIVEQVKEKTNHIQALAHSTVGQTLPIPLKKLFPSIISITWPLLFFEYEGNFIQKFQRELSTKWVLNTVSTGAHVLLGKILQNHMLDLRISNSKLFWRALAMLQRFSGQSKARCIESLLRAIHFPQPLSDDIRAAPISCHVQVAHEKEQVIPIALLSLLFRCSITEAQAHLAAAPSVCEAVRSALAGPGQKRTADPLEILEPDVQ
# How it was run: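 GST-GCK (10 nM) with FLAG-GKRP (10 nM), 5 mM glucose and 0.4 mM ATP in pH 7.6 Hepes; compounds preincubated 20 min with substrate. G6PDH/diaphorase coupling converts resazurin to resorufin, read kinetically (ex 525/em 590 nm) for 30 min.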
# [16] = target: T1, Hexokinase-4 (Homo sapiens) + Glucokinase regulatory protein (Homo sapiens); experiment: qHTS assay for inhibitors of recombinant human GCK-GKRP interaction: ADP-Glo assay (AID 743206); conditions: ADP-Glo luminescence, 60 min, 0% = vehicle-only wells with enzyme present; series mostly up to 76.9 µM
# How it was run: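 Pin-transferred compounds meet a 15 nM GST-GCK/15 nM FLAG-GKRP/2 uM S6P mix (dispense concentrations). ATP is then added to 0.4 mM final with 5 mM glucose, and the reaction runs 60 min at room temperature. ADP is quantified luminescently.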
# [17] = target: T1, Hexokinase-4 (Homo sapiens) + Glucokinase regulatory protein (Homo sapiens); experiment: qHTS assay for inhibitors of recombinant human GCK-GKRP interaction: HTRF assay (AID 743207); conditions: recombinant GCK-GKRP HTRF binding, 60 min, with sorbitol-6-phosphate; series mostly up to 57.5 µM
# How it was run: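 GST-GCK and FLAG-GKRP (5 nM each) were combined with 2 uM S6P in pH 7.1 Hepes/MgCl2/KCl/DTT buffer, then compound and anti-FLAG XL665/anti-GST K antibodies were added. After 60 min at room temperature, HTRF 665/615 nm emission was read.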
# [18] = qHTS assay to identify small molecules that stimulate interleukin-8 (IL-8) secretion (AID 651758; active = well fitted activation curve with a large enough effect in the signal ratio; the % refers to the signal ratio); conditions: HTRF ratio (665/615); series mostly up to 92.2 µM
# How it was run: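 Secreted IL-8 measured homogeneously by TR-FRET (two labelled anti-IL-8 antibodies, 1-3 h at room temperature) after a 16 h, 37 C compound treatment of THP-1 cells at 2000 cells/well.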
smiles,measurement,setting,value
OC(Cn1cncn1)(Cn1cncn1)c1ccc(F)cc1F,activation,[1],-1.75%
same,max response,[2],-1.95%
same,outcome,[3],inactive
same,max response,[4],0.0873%
same,max response,[5],-0.14%
same,max response,[6],-6.93%
same,Potency,[7],inactive
Cc1noc(NS(=O)(=O)c2ccc(N)cc2)c1C,activation,[1],0.11% and 1.55%
same,max response,[2],0.0609% and -2.74%
same,outcome,[3],inactive
same,Potency,[8],inactive
same,max response,[4],-4.33% and -0.699%
same,max response,[5],-10.4% and -5.26%
same,max response,[6],-2.22% and 5.06%
same,Potency,[7],inactive
COc1cc2nc(N3CCCN(C)CC3)nc(NC3CCN(Cc4ccccc4)CC3)c2cc1OC,outcome,[9],inactive
same,outcome,[10],inactive
same,outcome,[11],inactive
same,outcome,[12],inactive
same,outcome,[13],inactive
same,outcome,[14],inactive
same,outcome,[15],inactive
same,outcome,[16],inactive
same,outcome,[17],inactive
Cc1ncc([N+](=O)[O-])n1CCO,outcome,[18],inactive
same,activation,[1],-0.201%
same,max response,[2],-0.879%
same,outcome,[3],inactive
same,Potency,[8],inactive
same,max response,[4],-1.04%
same,max response,[6],-4.68%
same,Potency,[7],inactive
COc1ccc2cc3[n+](cc2c1OC)CCc1cc2c(cc1-3)OCO2,max response,[2],-3.31%
same,outcome,[3],inactive
same,Potency,[8],inactive
same,max response,[4],-27.8%
same,max response,[6],-16%
same,Potency,[7],inactive
CC1=NN(c2ccccc2)C(=O)C1,max response,[2],-0.816% and -5.33%
same,outcome,[3],inactive
same,Potency,[8],inactive
same,max response,[4],-3.99% and -6.22%
same,max response,[5],-1.13%
same,max response,[6],-6.75% and -3.56%
same,Potency,[7],inactive
O=S(=O)(c1cccc2cnccc12)N1CCCNCC1,outcome,[9],inactive
same,outcome,[10],inactive
CCc1cc(C(N)=S)ccn1,max response,[2],-3.66% and -3.46%
same,outcome,[3],inactive
same,Potency,[8],inactive
same,max response,[4],-5.32% and -4.73%
same,max response,[5],-11%
same,max response,[6],6.59% and -10.6%
same,Potency,[7],inactive
COc1cc2c(Nc3ccc(Br)cc3F)ncnc2cc1OCC1CCN(C)CC1,outcome,[10],inactive
same,Potency,[5],9.35 µM (active) and 5.62 µM (active)
Cc1ccnc2c1NC(=O)c1cccnc1N2C1CC1,activation,[1],0.221%
same,max response,[2],-3.94%
same,outcome,[3],inactive
same,Potency,[8],inactive
same,max response,[4],-0.463%
same,max response,[5],21.9%
same,max response,[6],-6.97%
same,Potency,[7],inactive
Cc1nnc(C(=O)NC(C)(C)c2nc(C(=O)NCc3ccc(F)cc3)c(O)c(=O)n2C)o1,outcome,[9],inactive
same,outcome,[10],inactive
